# Only some compounds are listed: those with a hit (about 2.9% of all), similar ones and a draw of the others.
# Smad3 inh = Smad3 (human) transcription factor binding inhibition | AID 630 | inhibition, % at 25 µM | P84022 | 88,000 compounds, 0.29% hits | TR-FRET Smad3/Dy647-FoxH1 peptide binding, europium anti-His;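 active = compounds that reduce the energy-transfer binding signal between the protein and its labelled peptide by more than half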;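 also: 0% = Smad3 plus labelled peptide maximal FRET and 100% = peptide-only background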
# Target sequence (P84022 whole entry, looked up): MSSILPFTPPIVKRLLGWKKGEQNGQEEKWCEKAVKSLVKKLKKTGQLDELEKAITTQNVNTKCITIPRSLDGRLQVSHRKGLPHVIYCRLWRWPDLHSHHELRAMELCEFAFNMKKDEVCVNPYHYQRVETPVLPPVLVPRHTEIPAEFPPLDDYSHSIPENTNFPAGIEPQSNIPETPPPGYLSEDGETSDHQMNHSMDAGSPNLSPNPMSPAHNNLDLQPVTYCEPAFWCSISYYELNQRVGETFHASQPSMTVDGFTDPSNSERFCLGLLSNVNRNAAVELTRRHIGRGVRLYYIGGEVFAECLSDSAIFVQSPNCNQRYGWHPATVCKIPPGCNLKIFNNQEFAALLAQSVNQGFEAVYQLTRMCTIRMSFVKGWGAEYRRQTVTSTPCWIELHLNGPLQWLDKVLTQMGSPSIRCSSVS
# MRP-1 activ = MRP-1 activation. H69AR cells + doxorubicin, viability rescue, CellTiter-Glo. 140,000 compounds, 0.61% hits. viability increase, % at 10 µM. AID 799;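 active = viability gain under doxorubicin at or above a set limit, the compound median plus 3 SD, cut at about 4.7% in these data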;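 also: MRP-1 overexpressing cells given doxorubicin 25 µM after compound pretreatment; 18-22 h compound pretreatment then 72 h with doxorubicin before readout; 0% = doxorubicin-only wells and 100% = vehicle-treated cells without doxorubicin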
# ERb coact inh = blocks coactivator binding to human estrogen receptor beta; Q92731; 86,000 compounds, 1.3% hits; inhibition, % at 25.6 µM; TR-FRET ER-beta LBD / SRC1-Cy5 peptide binding; receptor agonist-loaded with 1 µM estradiol;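 active = compounds whose percent inhibition of the receptor-coactivator binding signal exceeds about 50% in the single-dose screen, limit read from the data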;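 also: 0% = receptor plus peptide wells without compound and 100% = peptide-only wells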
# ERa coact inh = blocks coactivator binding to human estrogen receptor alpha; P03372; inhibition, % at 25.6 µM; 86,000 compounds, 1.7% hits; TR-FRET ER-alpha LBD / SRC-1 peptide, estradiol-bound; in the data active = inhibition above about 50%;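 also: 0% = receptor plus peptide control and 100% = peptide only without receptor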
# MRP resist rev = compounds reversing MRP-mediated drug resistance; H69AR cells + 2 uM doxorubicin, CellTiter-Glo, 72 h; differential viability (reversal), % at 10 µM; 85,000 compounds, 0.04% hits; AID 602;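 active = viability drop by adding the cancer drug above about 55%, with treated viability meeting a 40% cutoff, limit read from the data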;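 also: viability without doxorubicin minus viability with 2 µM doxorubicin for each compound; larger differential means the compound sensitizes cells more to doxorubicin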
# ERa coact pot = ER-alpha (human) coactivator binding potentiation | 86,000 compounds, 1.3% hits | coactivator binding (% of control), % at 25.6 µM | TR-FRET ERalpha-LBD/SRC-Cy5 coactivator binding, 2 h; 100 = basal binding, no effect; in the data active = activity above about 200%;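 also: binding measured in presence of low estradiol as agonist stimulus; 0% = peptide alone without receptor and 100% = receptor with peptide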
# * = called active by the depositor; nt = no result given; [ ] = dose if it differs, or a comment.
SMILES,Smad3 inh,MRP-1 activ,ERb coact inh,ERa coact inh,MRP resist rev,ERa coact pot
Cc1oc(C(=O)O)cc1COc1cccc2cccnc12,4,-2,59*[fluorescence artefact?],20,-13,99
Cc1ccc(NC2c3ncccc3C(=O)N2c2ccccc2C)cc1C (centres undefined),11,-4,21,-45,8,543*[fluorescence artefact?]
COc1cccc(NC2SC(=O)N(c3ccccc3)C2=O)c1 (centres undefined),-8,-2,-2,-16,-4,204*
Clc1ccc(OCc2nn3c(-c4ccco4)nnc3s2)c(Cl)c1,18,1,50,66*[fluorescence artefact?],-34,173
Cc1cc(OCc2nc(N)nc(N)c2-c2ccc(Cl)c(Cl)c2)ccc1[N+](=O)[O-],56*,nt,nt,nt,nt,nt
NC(=O)CSc1nc2scc(-c3ccco3)c2c(=O)n1-c1ccccc1,2,-1,39,39,4,86
O=C(Nc1ccc2c(c1)OCCO2)C1CCN(C(=O)c2ccc(F)cc2)CC1,-5,-3,4,-1,26,94
COc1cccc(/C=N/NC(=O)C(=O)NCc2ccco2)c1O,nt,6.0*,nt,nt,nt,nt
COc1ccc(CNC(=O)c2sc3nc4c(c(C(F)(F)F)c3c2N)CCC4)cc1,nt,2,nt,nt,nt,nt
COc1ccc2ccccc2c1/C=C/C(=O)c1ccccc1,-18,nt,nt,nt,nt,nt
COc1ccc(C)cc1NC(=O)c1ccoc1C,7,-1,14,4,14,71
C=CCn1c(NCc2ccc(N(C)C)cc2)nc2ccccc21,14,-3,-19,-21,6,102
Cc1nc2c(sc3nc4c(cc32)COC(C)(C)C4)c(=O)n1Cc1ccccc1,8,3,-3,2,6,96
Cc1cc(C)c2c(=O)[nH]n(C(C)C)c2n1,14,0,-17,-20,2,295*
c1ccc(-c2nn3c(-c4ccco4)nnc3s2)nc1,14,-1,22,-8,8,72
Cc1cc(C)c(C(=O)COC(=O)c2cc([N+](=O)[O-])ccc2NCCO)cc1C,nt,-1,nt,nt,nt,nt
Cc1nnc(NC(=O)NC(C)N2C(=O)C3C4C=CC(C4)C3C2=O)s1 (centres undefined),nt,-1,nt,nt,nt,nt
CCN(CC)CC(=O)Nc1cc(C)c2c(=O)oc3ccccc3c2n1,-7,nt,-3,-1,-19,123
CCn1cc(C(=O)NC(=S)Nc2cccc(O)c2)cn1,nt,-2,nt,nt,nt,nt
Cc1ccc(NC(=O)CN2C(=O)S/C(=C\c3ccc(-c4cccc(C(=O)O)c4C)o3)C2=O)cc1,8,1,20,6,5,250*[fluorescence artefact?]
Cc1cc(NC(=O)c2ccc(S(=O)(=O)N(C)C)cc2)n(-c2ccccn2)n1,nt,-4,nt,nt,nt,nt
COc1ccc(NC(=O)c2ccco2)cc1N,11,-3,61*,55*,-15,50
CC(=O)N1CC[n+]2c(-c3ccc(Cl)cc3Cl)csc21,nt,-3,nt,nt,nt,nt
CN1CCc2nc(N)nc(-c3nc(N)nc4c3CN(C)CC4)c2C1,23,nt,nt,nt,nt,nt
COc1ccc(CC(=O)Nc2ccc(-c3noc(-c4ccc(Cl)cc4)n3)cc2)cc1,-11,-8,40,66*,-6,128
SMILES,Smad3 inh,MRP-1 activ,ERb coact inh,ERa coact inh,MRP resist rev,ERa coact pot
Cc1cccc(Nc2nn3c(=O)c4ccccc4nc3s2)c1,-18,-3,58*[fluorescence artefact?],66*[fluorescence artefact?],5,221*[fluorescence artefact?]
CC(=O)c1sc(N2C(=O)c3oc4ccccc4c(=O)c3C2c2ccc(C)o2)nc1C (centres undefined),-1,nt,16,64*,-5,82
CC(C)NC(=O)CN1C(=O)NC(CCc2ccccc2)C1=O (centres undefined),-1,1,-4,61*[fluorescence artefact?],2,107
COc1ccc(-c2[nH]ncc2-c2cnn(-c3ccccc3)c2)c(O)c1,nt,46*,nt,nt,nt,nt
CN(/N=C/c1cccnc1)c1cnn(-c2ccc(F)c(Cl)c2)c(=O)c1Cl,-26,-5,37,61*,10,125
N[C@@H](Cc1cccc([N+](=O)[O-])c1)C(=O)O,12,nt,nt,nt,nt,nt
NC(CSS(=O)(=O)O)=N[C@H]1C[C@H]2CC[C@@H]1C2,15,nt,nt,nt,nt,nt
O=C(CCN1C(=O)/C(=C/c2cccc(Br)c2)SC1=S)NNC(=O)c1cccnc1,nt,2,nt,nt,nt,nt
CCC(c1nnnn1Cc1ccc2c(c1)OCO2)N1CCN(c2ccc(F)cc2)CC1 (centres undefined),7,-4,79*[fluorescence artefact?],2,20,103
Cc1cccc(-n2nc3c(c2NC(=O)c2ccc(Br)o2)CSC3)c1,6,-2,0,1,11,211*
COc1ccccc1NC(=O)Nc1nnc(-c2ccco2)s1,nt,-2,nt,nt,nt,nt
COc1ccc(C(=O)Nc2ccccc2Cc2ccccc2)c(OC)c1,nt,5.3*,nt,nt,nt,nt
CCCc1nnc2n1N=C(c1ccc(-c3cc(Cl)ccc3Cl)o1)CS2,2,-3,45,73*,-10,144
O=C(CCN1C(=O)/C(=C/c2ccccc2)SC1=S)NNC(=O)c1cccnc1,nt,6.6*,nt,nt,nt,nt
CC12CC3CC(C)(C1)CC(C(=O)Nc1nn[nH]n1)(C3)C2,-3,-1,-6,-4,2,226*
CC(C)(C)c1nnc2sc(SCC(=O)c3ccccc3)nn2c1=O,3,-2,20,-2,-1,100
CCn1c(CCCc2nc3c([nH]2)c(=O)n(C)c(=O)n3C)nc2c1c(=O)n(C)c(=O)n2C,7,nt,nt,nt,nt,nt
N=C1C(c2nc3ccccc3[nH]2)=C(O)CN1c1ccc(CC(=O)O)cc1,-10,0,58*,25,-11,52
CCCCCCN1CC(O)=C(c2nc3ccccc3[nH]2)C1=N,2,-3,46,61*[fluorescence artefact?],5,244*[fluorescence artefact?]
CCCCCCC1CC(CSc2ncn[nH]2)OC1=O (centres undefined),8,7.2*,-1,-4,1,110
O=C(O)/C=C/C(=O)Nc1ccccn1,1,nt,nt,nt,nt,nt
O=C(Nc1nnc(-c2ccco2)s1)C1CCN(S(=O)(=O)c2ccc(Cl)cc2)CC1,0,-3,8,11,-11,410*[fluorescence artefact?]
NC(=O)N1CCN(C(=O)c2ccco2)CC1,1,-1,-6,4,-1,106
CCN1CCN(C(=O)c2ccc(CN(c3ccccc3)S(=O)(=O)c3ccccc3)cc2)CC1,nt,-3,nt,nt,nt,nt
CC(=O)C1=C(C)N(Cc2ccccc2)C(=O)N[C@H]1CCc1ccccc1,nt,1,nt,nt,nt,nt
Cc1cc(C(=O)CSc2nc3ccccc3n2CCC#N)c(C)n1Cc1cccs1,0,-6,20,7,5,273*
CN(C)c1ccc(-c2nn3c(-c4ccccc4Cl)nnc3s2)cc1,-1,-1,44,72*[fluorescence artefact?],-39,94
O=C1CC[C@](CCc2nc3ccccc3[nH]2)(c2ccccc2)C(=O)N1,3,nt,nt,nt,nt,nt
CCCn1c(=O)c2ccccc2n2c(SCC(=O)Nc3cc(C)on3)nnc12,10,nt,100*[fluorescence artefact?],7,5,93
C/C(N)=C(/C#N)C(=O)CSc1nnnn1-c1ccccc1,-4,-3,90*[fluorescence artefact?],85*[fluorescence artefact?],0,7

# Screens from PubChem.
